This is part of a sample that, as a whole, favours compounds with a hit. Of some 83,000 tested, about 20% had one in any assay.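 Cell lines were cultured in 96-well plates, exposed to a single compound concentration, and assessed for percent growth 48 hours later.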 Calls of active or inactive are those of the source. Rule for the calls: active = growth percent below 10; inactive = the rest.
system: HL-60(TB) leukemia; test: NCI-60 one-dose screen, 48 h (100 = growth as untreated, 0 = no growth, -100 = all killed); conditions: 10 µM unless noted

SMILES | growth
CS(=O)(=O)Nc1cccc(-c2cc(-c3ccccc3Cl)c(C#N)c(N)n2)c1 | 8.6% (active)
CCS(=O)(=O)Nc1cccc(Nc2c3cccc(C)c3nc3c(C)cccc23)c1OC | -16.4% (active)
CNc1cc(C(=O)O)nc(NC)n1 | 105% (inactive)
CS(=O)(=O)c1nsc(N)n1 | 105% (inactive)
CC(=O)Nc1ccc2nc3ccc(NC(C)=O)cc3[n+](-c3ccccc3)c2c1 | 4% (active)
NC[C@H](O)c1ccc(O)c(O)c1 | 98.8% (inactive)
C=CC1(C)C(O[Si](C)(C)C(C)(C)C)CC2C3OC(=O)NC31c1cccc3c1[C@H](C(=O)N3C)C2(C)C (stereo not given in full) | 22.9% (inactive)
C#C[C@]1(O)CC[C@H]2[C@@H]3CC=C4c5sc(-c6cccc(Br)c6)nc5CC[C@]4(C)[C@H]3CC[C@@]21C | 77.9% (inactive)
CC(C)N(Cc1ccccc1)c1c(Cl)ssc1=O | 113% (inactive)
Cc1nc2ccc(C(=O)NCc3cc(C(=O)O)c(C)o3)cc2nc1C | 103% (inactive)
O=Cc1c(OCc2cnnn2CC(=O)Nc2ccc(Cl)cc2)ccc2ccccc12 | 98.5% (inactive)
O=C1N=c2ccccc2=C1c1sc(=S)n(C2CC(=O)N(c3ccc(Cl)cc3)C2=O)c1O (stereo not given) | 101% (inactive)
CN(C)c1cccc2[nH]c(-c3[nH]ncc3Nc3ccnc(N)n3)nc12 | -42.7% (active)
Cc1cc(Nc2nc(N3CCNCC3)nc3ccccc23)n[nH]1 | 106% (inactive)
C=C1CC[C@@H]2C(C)(C)[C@@H](O)CC[C@@]2(C)[C@@H]1COc1ccc2ccc(=O)oc2c1 | 69.1% (inactive)
CCOC(=O)c1ccc2c(c1)nc(-c1ccccc1)n2C1CCCCC1 | 63.1% (inactive)
CC1=C2[C@@H](CC1)[C@]1(C)O[C@@](C3CC3)(C[C@H]1OC(=O)CO)[C@H]2OC(=O)/C=C/c1ccccc1 | 92.6% (inactive)
COc1ccc(-c2nc3sccn3c2-c2ccnc(NCCCNS(=O)(=O)c3ccc(C)cc3)n2)cc1 | 0.661% (active)
CC(C)c1cc(C(C)C)c(S(=O)(=O)Oc2ccc(NC(=O)c3ccc(Cl)cc3)cc2)c(C(C)C)c1 | 16.9% (inactive)
CCCC(=O)NNc1[nH]c(-c2cc(OC)c(OC)c(OC)c2)cc1C(=O)OCC | -11.1% (active)

SMILES | growth
Cc1ccc(Sc2sc(-c3ccccc3)nc2[P+](c2ccccc2)(c2ccccc2)c2ccccc2)cc1 | -40.5% (active)
C=C(C)C1CCC(=C)C2CCC3(C)OC12/C=C(/COC(C)=O)CCC3O (stereo not given) | 90.8% (inactive)
CC(=O)C1N=NCC1c1ccccc1 (stereo not given) | 96.8% (inactive)
CSc1ccc2c3c(n(C[C@H](O)CO)c(=O)c2c1)-c1ccccc1C3=O | -12.2% (active)
COc1cccc(-c2nc3sccn3c2-c2ccnc(NCCN3CCCN(C)S3(=O)=O)n2)c1 | 105% (inactive)
NC(CO)(CO)c1ccccc1 | 119% (inactive)
Cc1cc(N2CCOCC2)nc(N(CCCNc2ccnc3cc(Cl)ccc23)Cc2ccc3c(c2)OCO3)n1 | -60.9% (active)
NC(=O)c1ccc(Br)o1 | 96.8% (inactive)
CC(C)(O)C(=O)O | 103% (inactive)
COc1cc(Cl)c(C)cc1NC(=O)c1cc2ccccc2cc1O | 9.27% (active)
COc1ccc(/C=C/C(=O)NCC(C)O)cc1 (stereo not given) | 109% (inactive)
Cn1cc(-c2ccc3occ(-c4cccc(-c5ccncc5)c4)c3n2)cn1 | 2.9% (active)
COc1cc(C(=O)/C=C/c2c(C(F)(F)F)nc3ccccn23)cc(OC)c1OC | -9.98% (active)
COc1ccc(S(=O)(=O)Nc2cc(/C=C\c3cc(OC)c(OC)c(OC)c3)cc(OC)c2OC)cc1OC | 2.73% (active)
Nc1nc(-c2ccnc(Cl)c2)nn1-c1nc2ccccc2s1 | 107% (inactive)
CCN(CC)CCOC(=O)Nc1ccccc1Cl | 102% (inactive)
COc1ccc(/C=N\NC(=O)c2ccc3nc(-c4ccc(Cl)cc4)[nH]c3c2)cc1 | 96.3% (inactive)
COc1cc2c(cc1OC)C(CC1(O)CCCCC1)N(S(=O)(=O)c1ccc(C)cc1)CC2 (stereo not given) | -25% [100 µM] (active)
N#Cc1c(N2CCOCC2)nc(=S)[nH]c1-c1ccco1 | 70.7% (inactive)
O=C1CC[C@H](c2ccc(O)c3c2C(=O)[C@@H]2O[C@@H]2C3=O)c2cccc(O)c21 | -20.5% (active)

Source: PubChem BioAssay (NCI)
